# Screening data: PubChem, The Scripps Research Institute Molecular Screening Center
# This is a sample that favours compounds with a hit; in the whole collection about 3.4% have one here.
# FBW7 activator = human FBW7 E3 ligase activation, primary screen; Q969H0; AlphaScreen FBW7–phospho-cyclin E peptide binding, activator screen; normalized activity (activation), % at 26.1 µM; hit rate 0.13% among 650,000; in the data active = normalized activity above about 1.9%;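 note: purified mutant Fbw7 with reduced substrate affinity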
# GPR151 activ = human GPR151 activation; PathHunter beta-arrestin GPR151 cells, luminescence; AID 1508602; hit rate 1% among 650,000; activation, % at 11.2 µM; in the data active = activation above about 4.9%;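 note: 0% = median of compound wells and 100% = cells with positive control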
# TEAD-YAP block = TEAD-YAP interaction inhibition; HEK-TIYL cells, TEAD-Gal4/YAP UAS-luciferase luminescence; inhibition, % at 9.12 µM; hit rate 1.4% among 640,000; AID 1259422; in the data active = inhibition above about 32%;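 note: 0% = median of test compound wells and 100% = reference inhibitor wells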
# MITF inh = blocks human microphthalmia-associated transcription factor; inhibition, % at 2.6 µM; O75030; AID 1259374; hit rate 0.91% among 650,000; AlphaScreen MITF homodimerization, bead proximity signal; in the data active = inhibition above about 50%;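 note: 0% = vehicle wells with protein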
# Target sequence (O75030 whole entry, looked up): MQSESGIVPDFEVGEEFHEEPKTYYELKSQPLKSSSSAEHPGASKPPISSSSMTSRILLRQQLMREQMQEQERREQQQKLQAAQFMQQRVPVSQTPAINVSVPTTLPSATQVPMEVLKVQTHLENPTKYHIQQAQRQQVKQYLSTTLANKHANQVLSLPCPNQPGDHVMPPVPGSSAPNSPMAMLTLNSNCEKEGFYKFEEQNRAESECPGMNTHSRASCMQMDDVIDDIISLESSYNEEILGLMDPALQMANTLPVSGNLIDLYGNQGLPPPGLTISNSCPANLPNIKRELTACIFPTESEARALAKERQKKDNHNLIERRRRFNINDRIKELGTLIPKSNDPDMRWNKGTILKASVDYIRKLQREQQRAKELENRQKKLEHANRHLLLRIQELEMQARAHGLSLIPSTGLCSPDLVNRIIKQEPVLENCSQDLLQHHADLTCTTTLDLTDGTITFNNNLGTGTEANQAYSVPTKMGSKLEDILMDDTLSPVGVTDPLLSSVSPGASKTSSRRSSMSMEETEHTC
# Active calls of the source: *.
SMILES,FBW7 activator,GPR151 activ,TEAD-YAP block,MITF inh
Oc1c(C(c2ccc(C(F)(F)F)cc2)N2CCOCC2)ccc2cccnc12 (stereo not given),0,1,82*,17
COCCNC(=O)c1nn2c(C(F)(F)F)cc(-c3ccc(Br)o3)nc2c1Br,0,3,4,8
CCN1/C(=C/c2cccc[n+]2C)Sc2ccc(OC)cc21,0,0,84*,2
FC(F)(F)c1ccccc1CN1CCN(Cc2ccc(Cl)cc2)CC1,0,-1,-12,41
O=C(CN1C(=O)N2CCN=C2c2ccccc21)NC1CC1,0,-1,-3,-2
COc1ccccc1/C=C/c1nn2c(-c3ccccc3OC)nnc2s1,0,2,54*,-3
COc1cccc(C(=O)Nc2ccccc2C(=O)Nc2ccccc2OC)c1,0,1,43*,0
O=C(Nc1ccc2c3c(cccc13)CC2)c1cc(Br)ccc1Cl,-1,3,55*,-4
O=C(NCc1nnc2n1CCN(C(=O)CSc1ccccn1)CC2)c1cccc(F)c1,0,2,-26,-12
Cc1ncc(CO)c(/C=N/NC(=O)c2ccc(Cl)c(Cl)c2)c1O,-1,0,-1,-6
CC1CCCC/C1=N\NC(=O)CCC(=O)Nc1ccc(F)cc1 (stereo not given),0,2,-1,11
Oc1ccc(CCNc2nc(-c3ccc(N4CCOCC4)nc3)nc3c2ncn3-c2ccsc2)cc1,0,0,65*,-10
Fc1ccc(CNCc2cccnc2)cc1,0,0,-11,17
CC(=O)c1ccc(NC(=O)COC(=O)/C=C/c2ccc(Br)o2)cc1,0,-2,12,49
COc1ccc(Cc2nnc(N/N=C/c3cccs3)[nH]c2=O)cc1OC,-1,-1,4,-9
O=C(O)c1ccc(NC(=O)C2CC(=O)N(Cc3ccc4c(c3)OCO4)C(=Nc3cccc(C(F)(F)F)c3)S2)cc1 (stereo not given),0,1,15,0
COC(=O)CCC(=O)NC(=S)Nc1sc(C)c(C)c1C(N)=O,0,2,52*,-10
COc1cc(C(=O)/C=C/Nc2ccc(Br)cc2)cc(OC)c1OC,0,0,38*,-2
Cc1cc(C(C)(C)C)ccc1OCCCn1ccnc1,0,1,4,19
COc1cccc(C=Nc2cnn(C)c2C(N)=O)c1O,3.6*,0,-2,0
CCOC(=O)c1ccc2c(c1)C1C=CCC1C(c1ccc(C(=O)O)cc1)N2 (stereo not given),-2,0,7,68*
COc1ccccc1-n1c(=O)[nH]c2c(C(N)=O)nc(-c3cccc(F)c3)nc21,0,1,-1,6
Clc1ccc(-c2cn3c4ccccc4n(CCN4CCCCC4)c3n2)cc1,5.0*,0,4,-28
CCOc1cc2sc(N3CCC(C(=O)O)CC3)nc2cc1Br,0,2,47*,1
Cc1cccc(C(=O)Nc2nn(C)c3c2C(C)CC(=O)N3)c1 (stereo not given),1,-1,2,4
SMILES,FBW7 activator,GPR151 activ,TEAD-YAP block,MITF inh
CN(C)c1ccc(/C=C/c2ccc([N+](=O)[O-])cc2)cc1,0,0,-6,11
CCOc1ccccc1C(=O)NC1CC(=O)N(c2ccc(C)c(C)c2)C1 (stereo not given),0,0,43*,14
Cc1nc(N2CCCC2C(=O)NCCC2=CCCCC2)nc2cc(S(C)(=O)=O)ccc12 (stereo not given),0,1,-9,11
Cc1cc2nc(-c3cc(N)ccc3O)oc2cc1C,0,-8,65*,6
O=C(NNS(=O)(=O)c1ccc([N+](=O)[O-])cc1)c1ccccc1F,0,0,7,3
Cc1[nH]ncc1-c1ccc2nc(C3COc4ccccc4C3)[nH]c(=O)c2c1 (stereo not given),1,-2,50*,17
C(=N\Nc1nnc2c(n1)[nH]c1ccccc12)/c1ccccn1,-2,0,56*,27
CCOc1ccc(/C=N/NC(=O)c2ccc(F)cc2)cc1,0,-2,-34,13
CCCNc1nc(Nc2cc(OC)c(OC)c(OC)c2)nc2c1ncn2-c1ccsc1,0,0,23,-6
CCOC(=O)/C(C#N)=C/C1=C(N2CCOCC2)C(=C\c2ccccc2)/CC1,-1,0,-2,51*
COC(=O)c1cn[nH]c1NC(=S)Nc1ccc(C)cc1C,0,-2,80*,5
COC(=O)c1ccc2c(c1)C(=O)/C(=C/c1ccc(O)cc1)O2,0,2,52*,0
CCOc1cc(CN2CCN(C(=O)c3cccc(Cl)c3)CC2)ccc1OC,0,0,2,21
CC(C)n1cnc2c(NCc3nc4ccccc4[nH]3)nc(Nc3ccc(-n4ccnc4)cc3)nc21,0,-1,46*,13
N/C(=N\OC(=O)c1cc(Cl)ccc1Cl)c1ccccn1,1,-7,44*,18
COC(=O)c1ccc(Oc2c(C(F)(F)F)oc3cc(O)ccc3c2=O)cc1,0,0,-2,4
C/C(=N\Nc1cccc(C(F)(F)F)c1)C1CC1,3.4*,1,-8,40
c1ccc(CN=C2NN=C(c3ccccc3)CS2)cc1,0,1,-27,5
CC(C)(C)C(=O)Nc1nnc(-c2ccc(Cl)cc2Cl)s1,0,3,-3,-9
CC(C)C(CO)Nc1nccn2c(-c3ccc(C(=O)NC4CC4)cc3)cnc12 (stereo not given),0,-1,51*,-12
CCOc1ccc2nc(C)cc(Nc3cc(Cl)ccc3OC)c2c1,0,0,38*,0
CN=c1scc(-c2ccccc2F)n1/N=C/c1ccc(O)c(O)c1O,0,-5,89*,4
CC1CCN(C(=O)CSc2ncccc2-c2nc3ccccc3[nH]2)CC1,0,-2,49*,-9
Cc1ncc(CO)c(/C=N/NC(=O)c2ccccc2F)c1O,-2,0,-33,32
COc1ccccc1CNC(=O)c1nc(-c2cccnc2)no1,0,-1,-7,7
CC1CCC(C(C)C)C(OC(=O)Cn2c(-c3ccccc3)[n+](C)c3ccccc32)C1 (stereo not given),0,1,83*,4
c1cncc(Nc2nc(NCCN3CCOCC3)c3ncn(C4CCCCC4)c3n2)c1,0,-1,42*,-2
O=C(CSc1nc2ccccc2[nH]1)Nc1ccc(Cl)c(C(=O)O)c1,-1,0,-4,-3
COCCNC(=O)CCC1CCN(C(=O)C#Cc2ccccc2)CC1,0,2,38*,2
O=C(N/C(=C\c1ccco1)C(=O)N1CCCC1)c1ccco1,0,-2,1,13
